Experimental findings from PubChem BioAssay AID686978 (National Center for Advancing Translational Sciences (NCATS), 2013) are described below.

Values joined by “and” are separate entries in the source; they are usually repeats but may differ in a detail not shown here. Identical values can stand only once. Among all 420,000 compounds or so, about 64,000 (15%) were called active. Inconclusive results (about 27%) are left out. Calls follow the shape of the dose curve; as a rule, active = well fitted inhibition curve with a large enough effect; inconclusive = small, poorly fitted or top-dose-only effect; inactive = flat fitted curve, though single readings scatter. A selection follows. A call without a number means that no potency is given here.
Potency is read from the fitted curve at half-maximal effect.

The nature of this test: qHTS for Inhibitors of human tyrosyl-DNA phosphodiesterase 1 (TDP1): qHTS in cells in absence of CPT. Also: nearly all actives have a fitted effect of over 55% in size. The conditions noted are these: DT40 Tdp1-/- hTDP1 cells, no CPT, ATP luminescence, 48 h; activity change, negative = growth inhibition: at 46.2 µM (top of the series). Summed up: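 Readout: luminescence from CellTiter-Glo after 30 min in the dark at RT. Cells: DT40 Tdp1-/- with stable hTDP1, 400/well. Exposure: compounds alone, ≥48 hr, 37 °C.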
With `CN1CCC(N(C)S(=O)(=O)c2ccc(NC(=O)c3cccc(C#N)c3)cc2)CC1`, the Potency entry is “inactive”. In the case of `N#Cc1c(-c2cccs2)nc(SCC(=O)c2ccc(Br)cc2)[nH]c1=O` it was “inactive”. Then `O=C(NC(=O)N1CCOCC1)c1ccccc1`, with “inactive”; and `COc1ccc(NC(=O)CNc2cc(S(=O)(=O)N3CCOCC3)ccc2N2CCOCC2)c(OC)c1`, with “inactive”; and `O=C(C1CCCO1)N1CCN(C(=S)Nc2cccc(Cl)c2)CC1` (configuration not stated), with “inactive”. Then `O=C(CC1NCCNC1=O)Nc1cc(Cl)cc(Cl)c1` (configuration not stated), with “inactive”. As to `O=C(Nc1ccccc1)OCc1cn(-c2ccc(Cl)cc2)nn1`, the Potency result was “inactive”. In the case of `CCOC(=O)c1c(/N=C/C2C(=O)CC(C)(C)CC2=O)sc(C)c1C` it was “inactive”; in that of `CCc1ccc(C(CNc2nc(C(F)(F)F)nc3ccccc23)N(C)C)cc1` (configuration not stated), 18.4 µM (active); in that of `Cc1ccnc(NS(=O)(=O)c2ccc(NC(=O)c3ccc(S(=O)(=O)N(C)C)cc3)cc2)n1`, “inactive”. Then `CC(C)OCCCn1c(SCC(=O)c2ccccc2)nc2c(sc3ccccc32)c1=O`, with “inactive”; and `COC(=O)NNC(=O)C1CCC(C)CC1` (configuration not stated), with “inactive”. In the case of `CCCCn1c(N)c(N(CCOC)C(=O)c2cccc(OCc3ccccc3)c2)c(=O)[nH]c1=O` it was “inactive”; in that of `CCOc1cccc(C(=O)Nc2nnc(S(=O)(=O)N(C)c3ccc(C)cc3)s2)c1`, 23.1 µM (active). `Cc1nn(C(C)(C)C)c(OC(=O)CC(C)C)c1S(=O)(=O)c1ccccc1`: the Potency result is “inactive”. Then `CN(CCc1cnn(C)c1)Cc1cn(C)nc1-c1ccccc1F`, with “inactive”; and `CN(C)C1=NC[C@H](Cc2ccccc2)N1CCc1ccc(F)cc1`, with “inactive”. In the case of `CC(C)CN(C(=O)c1cccc(S(=O)(=O)N2CCCCC2)c1)C1CCS(=O)(=O)C1` (configuration not stated) it was “inactive”; in that of `COc1cc(OC)c(C(=O)NNC(=O)c2ccc(NS(=O)(=O)c3cccs3)cc2)cc1OC`, “inactive”. On to `O=C(NCc1cccnc1)c1cc(S(=O)(=O)N2CCOCC2)c(Cl)cc1Cl`, for which the Potency entry was “inactive”. In the case of `CCOC(=O)C1CCN(CCC(=O)Nc2cccc(C)c2)CC1` it was “inactive”; in that of `Cc1oc2c(c1C(=O)Nc1ccc(F)c(F)c1)C1=NCCN1C=N2`, “inactive”; in that of `COc1ccc(C(=O)Nc2ccc3nc(N4CCCCC4)cc(C)c3c2)cc1OC`, 14.6 µM (active) and 16.4 µM (active). In the case of `CCC(C)OC(=O)C(C)Oc1ccc(-c2ccccc2)cc1` (configuration not stated) it was “inactive”. In the case of `O=C(CSc1nc(=O)n(Cc2cccnc2)c2c1CCC2)Nc1ccc(F)cc1F` it was “inactive”. For `CC1CCc2sc(C(=O)NCC(c3ccco3)N3CCCCC3)cc2C1` (configuration not stated), the Potency was 10.3 µM (active). `COc1ccc(CCN2CC(C(=O)NCCN3CCNC3=O)CCC2=O)cc1` (configuration not stated): the Potency result is “inactive”. In the case of `Cn1nnnc1SCC(=O)Nc1cccc(S(=O)(=O)N2CCCCC2)c1`, the Potency result was “inactive”. Regarding `CNC(=S)NNC(=O)c1ccc(N(C)C)cc1`, the Potency result was “inactive”. Then `O=C1CCC(=O)N1c1ccc(NCCc2ccccc2F)c([N+](=O)[O-])c1`, with “inactive”. With `CCOc1ccc(CCN2C(=O)C(=O)N([C@@H](CC(C)C)CN3CCC[C@H]3CN3C(=O)C(=O)NC[C@@H]3Cc3ccccc3)C[C@@H]2CC(C)C)cc1`, the Potency result is “inactive”. In the case of `O=C(NCCS(=O)(=O)NCc1ccc(F)cc1)c1ccccc1`, the Potency entry was “inactive”.

Turning to `CN1CCCN(S(=O)(=O)c2ccc3c(c2)OCCO3)CC1`, the Potency entry was “inactive”. Then `COc1ccccc1N1CCN(/N=C/c2ccc(O)cc2O)CC1`, with “inactive”; and `O=C(Nc1ccc(Cl)cn1)c1ccc2c(c1)OCCO2`, with 18.4 µM (active); and `COc1ccc(-c2cc3ccc(OCc4nn[nH]n4)cc3oc2=O)cc1`, with “inactive”.

Consider `Cc1cc(C(C)(C)C)oc1C(=O)N(CC(=O)NC1CCCC1)Cc1ccc(Cl)cc1`, for which the Potency was 14.1 µM (active).

`COc1cccc(C(=O)N/N=C(\C)c2cccc(NC(=O)c3ccc(F)cc3)c2)c1OC`: the Potency is 23.1 µM (active). In the case of `COc1ccc(-n2nc3c(N4CCC(C(=O)NCc5ccccc5)CC4)nnc(C)c3c2C)cc1` it was “inactive”; in that of `C/C=C/C(=O)OCc1csc(CC(=O)Nc2ccccc2C)n1`, “inactive”. Then `COc1ccc(N2C(=O)CCC(C(=O)Nc3ccccn3)C2c2ccc(OC)c(OC)c2)cc1` (configuration not stated), with “inactive”; and `CCc1nnc(NC(=O)CSc2nc3ccccc3c(=O)n2CCCOC)s1`, with “inactive”. In the case of `Cc1ccccc1NC(=O)c1cc2c([nH]c1=O)CC(C)(C)CC2=O` it was “inactive”; in that of `COCCNC(=O)C1CCCN(Cc2ccccc2Cl)CC1` (configuration not stated), “inactive”; in that of `CCC(C)(C(=O)NC1CCCC1)N(C(=O)CNC(C)=O)c1ccc(C)cc1` (configuration not stated), “inactive”.

Turning to `COc1ccc(C(CNC(=O)c2cccnc2SC)N2CCOCC2)cc1` (configuration not stated), the Potency entry was “inactive”. As for `O=c1[nH]c2ccc(S(=O)(=O)N3CCCC3)cc2[nH]1`, the Potency result is “inactive”. In the case of `COc1ccccc1CNc1nc(Nc2ccccc2Cl)c2sccc2n1` it was 7.31 µM (active); in that of `CN(C)S(=O)(=O)c1cccc(C(=O)OCC(=O)N2CCCC2=O)c1`, “inactive”; in that of `CSc1ccccc1C(=O)OCC(=O)N1CCN(C(C)=O)CC1`, “inactive”.

For the compound `O=C(COC(=O)c1ccc(F)cc1)NCCCc1ccccc1`, the Potency result was “inactive”. Then `Cc1cc(C(=O)N/N=C/c2ccc(N3CCOCC3)cc2)c(C)o1`, with “inactive”. Turning to `CCc1n[nH]c(=S)n1/N=C/c1c[nH]c2ccc(Br)cc12`, the Potency was 18.4 µM (active). In the case of `COC(=O)C[C@H]1C[C@@H]2c3cc(N(C)C)ccc3O[C@@H]2[C@H](CO)O1` it was “inactive”; in that of `COc1ccccc1N1CC(C(=O)NCCN2C(=O)S/C(=C\c3cccnc3)C2=O)CC1=O` (configuration not stated), “inactive”; in that of `CCCCn1c(N)c(N(CCOC)C(=O)CSCC(=O)Nc2cccc(C)c2)c(=O)[nH]c1=O`, “inactive”. In the case of `O=C(O)c1c(Br)c(Br)c(Br)c(Br)c1C1c2ccc(O)cc2Oc2cc(O)ccc21` it was “inactive”; in that of `COc1ccc(CN2C(=O)C(CC(=O)NCCN3CCOCC3)CC(C(=O)N(C(C)C)C(C)C)=C2C)cc1` (configuration not stated), “inactive”. On to `CC(C)(C)c1cc(=O)n2c(nc3ccccc32)[nH]1`, for which the Potency entry was “inactive”. In the case of `COc1ccc(/C=C2\SC(=S)N(CC(=O)NNC(=O)c3ccncc3)C2=O)cc1` it was “inactive”; in that of `C=CCN(c1ccc(C(=O)Nc2cc(C)cc(C)c2)cc1)S(C)(=O)=O`, “inactive”. Then `O=C(CNS(=O)(=O)c1ccc(Br)s1)N1CCN(C(=O)c2ccco2)CC1`, with “inactive”; and `CCOC(=O)N1CCN(C(=O)C2CCCN(c3ncnc4c3sc3cccc(F)c34)C2)CC1` (configuration not stated), with 6.51 µM (active). Then `CC(C)[C@H](CO)Nc1nc(Nc2cc(N)cc(Cl)c2)c2ncn(C(C)C)c2n1`, with 2.99 µM (active); and `Cc1cc(/C=C2\SC(=Nc3ccc(N4CCOCC4)cc3)N(C)C2=O)c(C)n1-c1cccnc1`, with “inactive”; and `COc1ccccc1CNc1ncncc1-c1cccnc1`, with “inactive”. Regarding `Cn1c(CSCC(=O)Nc2ccccc2)nnc1SCc1ccccc1`, the Potency result was “inactive”. In the case of `COCOc1cc(O)c(C(=O)/C=C/c2ccc(OCOC)c(OCOC)c2)c(OCOC)c1` it was 23.1 µM (active). In the case of `Cn1nnnc1SCCNCc1ccc(Cl)c(Cl)c1` it was “inactive”; in that of `CC(C)NC(=O)NCCCCCCS(C)=O` (configuration not stated), “inactive”. Then `Cc1cc(C)n(-c2ccc(NC(=O)C3CCCCN3C(=O)c3cccs3)cc2)n1` (configuration not stated), with “inactive”.

In the case of `COc1ccc(CNS(=O)(=O)c2cc(-c3cc(C)no3)ccc2C(C)C)cc1`, the Potency was 0.731 µM (active).
